From PubChem BioAssay
FECH block: inhibitors of human ferrochelatase | calls only at 10 µM (by protocol) | purified FECH, Ni-mesoporphyrin absorbance 550 nm | 20,000 compounds, 3.3% hits | P22830;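 active = enzyme reaction rate more than 3 SD below the solvent-only control wells on the same plate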;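 note: lower slope than DMSO wells means FECH inhibition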
Target sequence (P22830 whole entry, looked up): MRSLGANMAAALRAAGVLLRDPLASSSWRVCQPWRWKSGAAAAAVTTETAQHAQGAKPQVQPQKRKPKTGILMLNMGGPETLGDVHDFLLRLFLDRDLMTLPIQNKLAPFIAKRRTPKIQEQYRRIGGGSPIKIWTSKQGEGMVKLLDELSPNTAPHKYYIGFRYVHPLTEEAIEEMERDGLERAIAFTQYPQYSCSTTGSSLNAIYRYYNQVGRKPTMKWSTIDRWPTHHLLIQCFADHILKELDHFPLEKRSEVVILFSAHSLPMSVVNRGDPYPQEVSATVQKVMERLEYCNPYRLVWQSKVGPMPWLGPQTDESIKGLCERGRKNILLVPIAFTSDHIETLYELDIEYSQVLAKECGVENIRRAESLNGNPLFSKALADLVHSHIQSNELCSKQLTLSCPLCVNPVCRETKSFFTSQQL
Of the large screens only hits and unclear results are named; the others gave an inactive call. Shown is part of a subset that was picked to be rich in hits.

CC(=O)Oc1c(C)cc(CN(C)C(C)c2nccs2)cc1C (stereo not given)	none
O=S(=O)(Nc1nc2n(n1)C(c1ccc(F)cc1)C=C(c1ccccc1)N2)c1ccc(Cl)cc1 (stereo not given)	none
Cc1cccc(CN2CCN(CC(=O)Nc3ccc(F)cc3)S2(=O)=O)c1	FECH block active
CS(=O)(=O)Nc1nc2n(n1)C(c1ccccc1Cl)C=C(c1ccc(Br)cc1)N2 (stereo not given)	none
CCOCCn1cnc(-c2ccccc2)c1-c1ccc(-c2cncnc2)cc1	none
Cc1ccccc1-c1nc2nc(CNc3ccc(Cl)cc3)cc(=O)n2[nH]1	FECH block active
Cc1ccc(S(=O)(=O)N(Cc2ccccc2C)c2nc3nc(C)cc(C)n3n2)cc1	FECH block active
O=C(c1cc(COc2ccccc2)[nH]n1)N(Cc1cccnc1)C1CC1	none
O=C(CN1CCCN(Cc2cccc(F)c2)S1(=O)=O)Nc1ccc(F)c(Cl)c1	none
O=C(CN1c2ccc(F)cc2-c2ccccc2S1(=O)=O)Nc1ccccc1Oc1ccccc1	FECH block active
Cc1nc(CCNC(=O)CCc2n[nH]c3c2CCCC3)nc2c1CCCC2	none
COc1ccc(-c2ncc3c(=O)n(Cc4cccc(C)c4)c(=O)n(C)c3n2)cc1	none
CN(Cc1nc2c(s1)CCCC2)C(=O)c1cn(Cc2ccc(F)cc2)nn1	none
O=C(Nc1nc2n(n1)C(c1ccccc1Cl)C=C(c1ccc(Cl)cc1)N2)c1ccccc1 (stereo not given)	none
Cc1ccc(NC(=O)c2nc3ccccc3n(C)c2=O)c(C)c1	none
Cn1c(=O)n(Cc2ccccc2F)c(=O)c2cnc(-c3cccnc3)nc21	none
CCOCCCNc1nc(Nc2ccc(F)cc2)c2cnn(-c3ccccc3)c2n1	none
O=C(CN1CCCN(Cc2ccccc2Cl)S1(=O)=O)Nc1cc(F)ccc1F	none
CCc1cc(Sc2ccccc2NC(=O)c2cccc(C)c2)n2ncnc2n1	none
CCc1noc(CN(CC)C(=O)c2ccccc2N2CCCC2)n1	none
CC1CCCCN1S(=O)(=O)c1cc2c(cc1Cl)NC(=O)CO2 (stereo not given)	none
Cc1ccc(NC(=O)Cc2csc(NC(=O)Nc3cccc(Cl)c3)n2)cc1Cl	none
COc1ccc(-c2cc(C(=O)Nc3ccc(C)cc3C)[nH]n2)cc1S(N)(=O)=O	none
Cc1ccc(NC(=O)CN2CCN(Cc3cccc(Cl)c3)S2(=O)=O)cc1	FECH block active
O=C(CN1CCN(Cc2ccccc2)S1(=O)=O)Nc1cccc(Cl)c1	none
Cc1nc2cccnc2n1C1CCN(C(=O)NCCc2ccccc2)CC1	none
C=CCNc1ccccc1C(=O)NCc1nncn1C1CCCCC1	none
CC1CCc2[nH]nc(-c3n[nH]c(Cc4ccccc4)n3)c2C1 (stereo not given)	none
Cc1ccc(CN(C)C(=O)c2cc(Cn3ccc4ccccc43)[nH]n2)s1	none
O=C(NC1CCCC1)N1CCC(n2cnc3cccnc32)CC1	FECH block active
CCC(=O)Nc1nc2n(n1)C(c1c(F)cccc1Cl)C=C(c1ccccc1)N2 (stereo not given)	FECH block active
COc1ccc(-c2nc(CNS(=O)(=O)N(C)C)c(C)o2)cc1	none
COc1ccc(OC)c(NC(=O)CN2CCCN(Cc3cccc(C)c3)S2(=O)=O)c1	FECH block active
O=C(CN1CCN(Cc2ccc(F)cc2)S1(=O)=O)Nc1cccc(F)c1	none
COc1ccc2c(CN3CCOCC(CN(C)C)C3)cn(C)c2c1 (stereo not given)	none
CCCCS(=O)(=O)N1CCC(n2cc(CCC)nn2)CC1	none
Cc1cccc(CN2CCN(CC(=O)Nc3c(C)cccc3C)S2(=O)=O)c1	none
Cc1ccc(Nc2cc(C)nc(N3CCN(S(=O)(=O)c4cccc(Cl)c4)CC3)n2)cc1	none
CCN(CC)C1=NC2(CCN(C(=O)C3CCCCCN3C)CC2)C(=O)N1 (stereo not given)	none
COc1cccc(Nc2cc(C(C)C)nc3nc(-c4cccnc4)nn23)c1	none
CN(C)c1nc2c(c(N3CCC(n4c(=O)[nH]c5ccccc54)CC3)n1)CCNC2	none
Cc1nc(-c2ccc(N3CCN(C(=O)C4CC(=O)N(c5ccccc5)C4)CC3)cc2)no1 (stereo not given)	none
O=C(CN1CCCN(Cc2ccc(Cl)cc2)S1(=O)=O)Nc1ccc(F)cc1	none
O=C(Cn1nc(C2CCNCC2)n(Cc2ccccc2)c1=O)N1CCCCC1	none
O=C(NCC1CCCCO1)c1cc(COc2c(F)cccc2F)on1 (stereo not given)	none
Cc1cc(C)n(CCC(=O)NCCCn2nnc3ccccc32)c(=O)n1	none
CCn1nc(-c2ccccc2)c(-c2ccccc2)c(C(=O)Nc2ccc(S(N)(=O)=O)cc2)c1=O	FECH block active
CCc1ccc2c(c1)-c1ccccc1S(=O)(=O)N2CC(=O)Nc1ccc(F)cc1	FECH block active
CN(C)c1nc2ncnc(SCC(=O)Nc3ccc(F)cc3F)c2s1	none
CC(CNc1nc(-c2ccccc2)nc2c1CCNC2)Oc1cccnc1 (stereo not given)	none
O=C(CN1CCCN(Cc2cccc(Cl)c2)S1(=O)=O)Nc1ccccc1	none
COc1ccc(Cl)cc1NCc1cc(=O)n2[nH]c(-c3ccccc3C)nc2n1	none
CN(Cc1ccccc1)Cc1cc(=O)n2[nH]c(-c3ccc(C(C)(C)C)cc3)nc2n1	none
CN(Cc1nc(-c2cccnc2)no1)Cc1ccc(C2CCCO2)s1 (stereo not given)	none
CCn1c(=O)n(Cc2cccc(OC)c2)c(=O)c2cnc(-c3ccc(OC)cc3)nc21	none
COc1ccc(-c2cc(C(=O)Nc3ccc(F)cc3)[nH]n2)cc1S(N)(=O)=O	none
CCNC(=O)CN1c2ccc(Br)cc2-c2ccccc2S1(=O)=O	FECH block active
Cc1cccc(-c2nc3nc(CN4CCN(c5ccccc5)CC4)cc(=O)n3[nH]2)c1	none
O=C1CN(Cc2ccccc2)S(=O)(=O)c2ccccc2N1Cc1ccccc1F	FECH block active
CCc1ccc2c(c1)-c1ccccc1S(=O)(=O)N2CC(=O)NCc1ccncc1	FECH block active
CCc1ccc(NC(=O)CN2CCCN(Cc3ccc(Cl)cc3)S2(=O)=O)cc1	none
Cc1cc(C)n2nc(CN(C(=O)c3ccc(F)cc3)c3ccccc3)nc2n1	none
COc1ccc(C(=O)Nc2ccccc2SCc2cc(=O)n3c(ncn3C(C)C)n2)cc1OC	none
Cn1nnnc1SCCNC(=O)C1(C)CCCCO1 (stereo not given)	none
CCc1c(C)nc2ncnn2c1Sc1ccc(NC(=O)Nc2ccc3c(c2)OCO3)cc1	none
O=C(CSc1ccncc1)N1CCCC(c2ccccc2)C1 (stereo not given)	none
Cc1cccc(N(Cc2nc3nc(C)cc(C)n3n2)C(=O)C(C)C)c1	FECH block active
CCc1ccccc1-c1c(-c2ccccc2)ncn1CCC(=O)OC	none
CCc1ccccc1NCc1cc(=O)n2[nH]c(-c3ccccc3C)nc2n1	none
COc1cccc(C(=O)NCC2=CCCN(CC(N)=O)C2)c1	none
COc1ccc(CN2CCCN(CC(=O)Nc3ccccc3F)S2(=O)=O)cc1	none
CC(C)NC(=O)c1nc[nH]c1C(=O)NC1CCCC1	none
CCc1nc(C)c(C(=O)NCCN2CCN(c3ncccn3)CC2)s1	none
CCc1nnc(CNC(=O)c2cc(Cn3ccc4ccccc43)[nH]n2)s1	none
COc1ccccc1NC(=O)COc1cc(C)nc(-c2ccc(C)cc2)n1	none
